The subject of test [1] is Wnt5a (protein binding on small-molecule microarray). As to the kind of experiment: Wnt5a binders on small-molecule microarray, primary screen, biophysical, 635/667 nm fluorescence (AID 1142).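 Further: fluorescence read at 667 nm with signal to noise per printed feature.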 As to conditions: 635 nm fluorescence, higher = more signal.
A short description of test [2]: cell viability in Huh7 cells, primary screen, cytotoxicity control for HCV replication inhibitor project, CellTiter-Glo luminescence, basal, 48 h (AID 1143).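 Further: Huh7 hepatoma cells carrying a hepatitis C replication reporter with no stimulus; test concentration not given here.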 As to conditions: Huh7 HCV replicon, higher = more signal, called active from +8 up or from −8 down. In general terms: In ATP-based viability assays light output follows the ATP content of the culture.
Test [3] in a line: P. aeruginosa biofilm formation inhibitors, primary screen, PAO1 strain, BacTiter-Glo luminescence, LB-PBS (AID 1144). The following applies: 12 h, higher = more signal.
Test [4] can be described thus: CREB reporter modulators without forskolin, primary screen, cell-based, PC12, CRE-LacZ reporter, unstimulated (AID 1145). As to conditions: no forskolin, luminescence, 4.5 h, higher = more signal, called active from +8 up or from −8 down.
Test [5] is described as follows: CREB reporter modulators under forskolin, primary screen, cell-based, PC12, CRE-LacZ reporter, forskolin-stimulated (AID 1146).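 Further: PC12 cells with 6xCRE LacZ reporter stimulated by forskolin 10 µM; beta-galactosidase reporter signal reflecting CREB driven transcription.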 The following applies: luminescence, 4.5 h, higher = more signal, called active from +8 up or from −8 down.
For test [6], the target named is Streptavidin (Streptomyces avidinii) (UniProt P22629). As to the kind of experiment: streptavidin binders on small-molecule microarray, primary screen, artefact control for SMM compound annotation, biophysical, 635/667 nm fluorescence (AID 1147).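 Further: signal reflects streptavidin binding to arrayed compounds as a control protein.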 As to conditions: streptavidin binding, higher = more signal.
Test [7] in a line: small-molecule binders of probe aInhba, primary screen, biochemical, small-molecule microarray, 635/667 nm fluorescence (AID 1148).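 Further: score merges 667nm spot fluorescence with signal-to-noise for antibody binding to printed compounds.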 As to conditions: higher = more signal.
The target in test [8] is Torsin-1A (Homo sapiens) (UniProt O14656). As to the kind of experiment: torsin A binders from cell lysate, primary screen, small-molecule microarray, wild-type, 635/667 nm (AID 1149). The following applies: COS7 hTOR1A-WT lysate, 635 nm fluorescence, higher = more signal.
Test [9] shares this target. As to the kind of experiment: small-molecule binders of mutant TOR1A in lysate, primary screen, cell lysate, small-molecule microarray, COS7 lysate, 635/667 nm fluorescence (AID 1150).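 Further: score pools 667 nm emission and signal to noise measuring lysate protein binding.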 The following applies: COS7 hTOR1A mutant lysate, 635 nm fluorescence, higher = more signal.
For test [10], the system named is Sonic hedgehog protein (Shh). As to the kind of experiment: small-molecule binders of Shh protein, primary screen, biochemical, small-molecule microarray, 635/667 nm fluorescence (AID 1151).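 Further: Shh protein binding to compounds spotted on small-molecule microarray slides; score combines spot fluorescence intensity with signal-to-noise across triplicate slides.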 As to conditions: small-molecule microarray binding, 635 nm fluorescence; higher = more signal.
Test [11] is described as follows: E. coli DRC41 culture turbidity changes, primary screen, E. coli filamentation inducer project, strain DRC41, OD650, 48 h (AID 1152).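 Further: E. coli MC1000 strain DRC41 lacking acrAB efflux pump and sulA.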 The following applies: E. coli DRC41 (acrAB sulA), higher = more signal, called active from +8 up or from −8 down.
Test [12] is described as follows: small-molecule binders of probe aLefty1, primary screen, biochemical, small-molecule microarray, 635/667 nm fluorescence (AID 1153).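 Further: score merges spot fluorescence with signal-to-noise ratio from the scanned slide images.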 As to conditions: higher = more signal.
Test [13] is described as follows: PSAC antagonists in infected red cells, primary screen, cell-based, P. falciparum Indochina, OD700, 1 h (AID 1154). The following applies: P. falciparum Indochina infected RBC osmotic lysis, higher = more signal, called active from +8 up or from −8 down.
Test [14] can be described thus: PSAC antagonists in infected red cells, primary screen, cell-based, P. falciparum Indochina, OD700, 2 h (AID 1155).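 Further: lysis reports solute entry through the parasite surface anion channel PSAC; channel blockers reduce lysis of infected cells.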 The following applies: P. falciparum Indochina infected erythrocytes, osmotic lysis OD700; higher = more signal, called active from +8 up or from −8 down.
The nature of test [15]: osmotic lysis modulators in infected erythrocytes, primary screen, PSAC antagonist project, cell-based, P. falciparum Indochina, OD700, 3 h (AID 1156). As to conditions: higher = more signal, called active from +8 up or from −8 down.
A short description of test [16]: PSAC antagonists in infected red cells, primary screen, cell-based, P. falciparum Indochina, OD700, 18 h (AID 1157). As to conditions: P. falciparum Indochina infected erythrocytes, osmotic lysis OD700, 18 h; higher = more signal, called active from +8 up or from −8 down.
The nature of test [17]: modulators of S6 phosphorylation in cells, primary screen, cell-based, A549, cytoblot, luminescence, serum-stimulated (AID 1158).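 Further: serum-stimulated A549 lung adenocarcinoma cells; signal is phosphorylated S6 detected by cytoblot immunostaining with HRP secondary.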 The following applies: A549 phospho-S6 cytoblot, 5 h, higher = more signal.
For test [18], the target named is NADPH oxidase 2 (Homo sapiens) (UniProt P04839). The experiment in a line: NOX2-dependent H2O2 signal modulators, primary screen, NOX inhibitor project, cell-based, HEK293-NOX2, PMA-stimulated, Amplex Red fluorescence (AID 1159). Further: test concentration not given here. As to conditions: 45 min, higher = more signal, called active from +8 up or from −8 down.
Test [19] deals with NADPH oxidase 4 (Homo sapiens) (UniProt Q9NPH5). As to the kind of experiment: NOX4-dependent H2O2 signal modulators, primary screen, NOX inhibitor project, cell-based, HEK293-NOX4, tetracycline-induced, Amplex Red fluorescence (AID 1160). The following applies: 45 min, higher = more signal, called active from +8 up or from −8 down.
The target in test [20] is NADPH oxidase 5 (Homo sapiens) (UniProt Q96PH1). As to the kind of experiment: NOX5-dependent H2O2 signal modulators, primary screen, NOX inhibitor project, cell-based, HEK293-NOX5, Amplex Red fluorescence (AID 1161). The following applies: HEK293-NOX5, ionomycin, 45 min, higher = more signal.

Activity calls are given as the source filed them. Unless noted, how the calls were made is not given here.

Sequence of Torsin-1A (Homo sapiens) (O14656 whole entry, looked up): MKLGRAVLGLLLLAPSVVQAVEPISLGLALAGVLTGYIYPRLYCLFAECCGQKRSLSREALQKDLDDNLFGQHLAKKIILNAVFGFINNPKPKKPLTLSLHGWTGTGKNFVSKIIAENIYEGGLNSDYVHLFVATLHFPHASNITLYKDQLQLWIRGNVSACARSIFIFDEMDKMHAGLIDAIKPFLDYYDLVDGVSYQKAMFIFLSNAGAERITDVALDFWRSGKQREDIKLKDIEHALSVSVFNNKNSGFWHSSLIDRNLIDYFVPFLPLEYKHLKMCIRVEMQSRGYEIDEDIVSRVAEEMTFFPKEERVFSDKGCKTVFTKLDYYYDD
Sequence of NADPH oxidase 4 (Homo sapiens) (Q9NPH5 whole entry, looked up): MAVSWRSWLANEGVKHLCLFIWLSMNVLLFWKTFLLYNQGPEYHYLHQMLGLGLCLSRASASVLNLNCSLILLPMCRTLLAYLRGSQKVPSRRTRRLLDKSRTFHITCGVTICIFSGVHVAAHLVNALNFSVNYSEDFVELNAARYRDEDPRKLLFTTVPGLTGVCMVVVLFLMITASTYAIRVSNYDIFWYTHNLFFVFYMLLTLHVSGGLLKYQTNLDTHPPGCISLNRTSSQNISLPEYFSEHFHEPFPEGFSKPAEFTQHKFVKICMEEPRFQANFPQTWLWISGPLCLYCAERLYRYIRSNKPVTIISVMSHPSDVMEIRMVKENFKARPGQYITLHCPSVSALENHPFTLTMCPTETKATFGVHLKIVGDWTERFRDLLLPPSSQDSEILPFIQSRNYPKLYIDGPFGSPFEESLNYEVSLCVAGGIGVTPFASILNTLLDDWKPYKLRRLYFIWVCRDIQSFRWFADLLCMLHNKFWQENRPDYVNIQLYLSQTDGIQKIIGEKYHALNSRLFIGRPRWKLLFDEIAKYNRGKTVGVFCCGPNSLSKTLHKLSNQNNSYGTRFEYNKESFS
Sequence of Streptavidin (Streptomyces avidinii) (P22629 whole entry, looked up): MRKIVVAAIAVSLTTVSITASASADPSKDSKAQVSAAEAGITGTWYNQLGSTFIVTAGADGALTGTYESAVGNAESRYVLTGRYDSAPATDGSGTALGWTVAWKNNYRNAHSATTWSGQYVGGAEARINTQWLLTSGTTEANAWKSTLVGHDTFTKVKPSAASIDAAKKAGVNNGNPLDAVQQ
Sequence of NADPH oxidase 5 (Homo sapiens) (Q96PH1 whole entry, looked up): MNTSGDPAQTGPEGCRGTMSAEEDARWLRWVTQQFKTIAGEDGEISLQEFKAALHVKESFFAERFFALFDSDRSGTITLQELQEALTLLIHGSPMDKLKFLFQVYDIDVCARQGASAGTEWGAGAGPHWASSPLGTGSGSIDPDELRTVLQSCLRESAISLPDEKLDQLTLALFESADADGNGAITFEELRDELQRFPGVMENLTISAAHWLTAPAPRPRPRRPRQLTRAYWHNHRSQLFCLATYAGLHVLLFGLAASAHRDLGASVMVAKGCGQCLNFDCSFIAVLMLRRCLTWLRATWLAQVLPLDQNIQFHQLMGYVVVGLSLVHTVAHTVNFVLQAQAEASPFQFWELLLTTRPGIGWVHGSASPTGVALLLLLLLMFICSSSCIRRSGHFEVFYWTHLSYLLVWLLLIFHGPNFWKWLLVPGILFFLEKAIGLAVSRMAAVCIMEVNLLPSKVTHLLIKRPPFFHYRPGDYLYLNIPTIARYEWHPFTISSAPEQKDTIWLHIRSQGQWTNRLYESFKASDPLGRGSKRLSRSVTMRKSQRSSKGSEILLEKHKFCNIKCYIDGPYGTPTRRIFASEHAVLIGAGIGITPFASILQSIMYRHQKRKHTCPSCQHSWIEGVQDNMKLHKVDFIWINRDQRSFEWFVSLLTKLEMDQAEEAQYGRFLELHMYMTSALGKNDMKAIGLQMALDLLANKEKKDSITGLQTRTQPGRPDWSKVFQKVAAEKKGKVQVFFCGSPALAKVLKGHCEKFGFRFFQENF
Sequence of NADPH oxidase 2 (Homo sapiens) (P04839 whole entry, looked up): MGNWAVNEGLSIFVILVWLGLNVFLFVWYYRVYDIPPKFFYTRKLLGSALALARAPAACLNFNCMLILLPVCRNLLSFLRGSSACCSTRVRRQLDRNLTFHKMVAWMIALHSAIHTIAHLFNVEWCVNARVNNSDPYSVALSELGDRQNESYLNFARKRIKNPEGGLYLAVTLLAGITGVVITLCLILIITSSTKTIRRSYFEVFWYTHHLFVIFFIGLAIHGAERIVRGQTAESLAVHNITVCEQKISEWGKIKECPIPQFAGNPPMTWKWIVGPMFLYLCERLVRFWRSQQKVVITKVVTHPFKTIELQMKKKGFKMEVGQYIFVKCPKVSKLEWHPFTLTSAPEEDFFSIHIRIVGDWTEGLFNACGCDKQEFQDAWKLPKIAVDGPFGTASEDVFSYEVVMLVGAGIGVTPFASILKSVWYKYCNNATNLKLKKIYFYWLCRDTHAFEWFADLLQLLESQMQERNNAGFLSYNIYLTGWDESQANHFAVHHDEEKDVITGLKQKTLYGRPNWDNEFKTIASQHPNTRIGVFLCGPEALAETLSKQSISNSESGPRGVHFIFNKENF

With `CC(C)C[C@@H]1NC(=O)CNC(=O)[C@@]23C(=O)N[C@@H](Cc4ccccc4)C2[C@H](C)[C@@]2(C)O[C@H]2C3/C=C/C/C=C\CNC1=O` (stereo not given in full), the composite z-score in test [1] is 0.184; in [6], -0.0691; in [7], -0.0494; in test [8], 1.09; in [9] it was -0.134; in test [10], 1.5. The same molecule registered a composite z-score in [12] of -0.0265. In addition, the z-score in test [2] was 0.0431 (inactive); in test [3], -0.826 (inactive); in test [4], -0.417 (inactive); in test [5], 0.297 (inactive); in test [11], -0.455 (inactive); in test [13] it was 0.349 (inactive). The z-score was -0.262 (inactive) in [14]; 0.183 (inactive) in test [15]; -0.16 (inactive) in test [16]; -0.0425 in [17]; 0.217 (inactive) in test [18]; 1.1 (inactive) in test [19]. Also, the z-score in [20] amounted to 0.149.

Regarding `C=CCC(OC(C)=O)[C@@H]1[C@@H](N(Cc2ccc(-c3ccccc3)cc2)C(=O)Cc2ccc(F)cc2)c2cc(OCCCO)ccc2N1C(=O)Cc1ccc2ccccc2c1` (stereo not given in full), the composite z-score in test [1] is 0.261; in test [6], 0.612; in test [7] it was 0.038; in [8] it was -0.194; in test [9], -0.0043; in test [10] it was -0.0096. This molecule also displayed a composite z-score in [12] of 0.0774. Moreover, the z-score in [2] was 0.189 (inactive); in test [3], -0.59 (inactive); in test [4], 0.367 (inactive); in test [5], 0.997 (inactive); in test [11], 0.882 (inactive); in test [13], 1.84 (inactive). Moreover, the z-score in test [14] is 0.791 (inactive); in test [15] it was -0.205 (inactive); in test [16] it was 0.381 (inactive); in test [17] it was -0.199; in test [18], 0.587 (inactive); in [19], 0.512 (inactive). In addition, in [20], the z-score stood at 1.88.

Turning to `COC(=O)[C@@]1(Cc2ccccc2CN=[N+]=[N-])N=C(c2ccc(OCCCO)cc2)O[C@H]1c1ccccc1CN=[N+]=[N-]`, the composite z-score in test [1] was 1.25; in [6], -0.754; in test [7], -0.154; in [8], -2.13; in [9], 0.0755; in test [10], -0.427. In [12], this molecule returned a composite z-score of 0.0288. Also, the z-score in test [2] is -4.34 (inactive); in test [3], -0.166 (inactive); in test [4] it was 1.75 (inactive); in test [5], -0.547 (inactive); in test [11], -0.586 (inactive); in test [13], 21.8 (active). The z-score in test [14] was 7.79 (inactive); in test [15], 0.912 (inactive); in test [16], 1.72 (inactive); in test [17] it was 0.141; in [18] it was -2.2 (inactive); in test [19] it was -0.00368 (inactive). Besides, the z-score in [20] is -2.01.

For the molecule `CCOC(=O)C=Cc1cc(F)ccc1O`, the composite z-score in test [1] is 0.139; in test [6], 0.761; in test [7], 0.0705; in test [8], 0.165; in test [9], 0.448; in [10], -0.587. The same molecule returned a composite z-score in test [12] of 0.0355. Moreover, the z-score is -4.58 (inactive) in test [2]; -0.557 (inactive) in test [3]; 0.276 (inactive) in [4]; -0.804 (inactive) in [5]; -1.38 (inactive) in test [11]; 16.6 (active) in [13]. The z-score in [14] is -0.347 (inactive); in test [15] it was 0.782 (inactive); in test [16] it was -1.23 (inactive); in test [17] it was 0.684; in [18], -4.77 (inactive); in test [19] it was -3.25 (inactive). This molecule also yielded a z-score in [20] of -4.14.

For the origin of these results see PubChem BioAssay.
